# Test: basal RPMI8226 mitochondrial membrane potential changes, profiling panel, cell-based, JC-1 fluorescence, 24 h, 100 nL compound (AID 1169); note: test concentration not given here
# Settings: RPMI8226 myeloma, JC-1 mitochondrial potential fluorescence, higher = more signal
row,Compound,z-score
1,C[C@]1(C(=O)O)c2ccccc2C(=O)N(Cc2ccc(OC(F)(F)F)cc2)[C@H]1c1ccc(CO)cc1,-0.0611
2,CN(C)CCCCCCNC(=O)[C@@H]1C[C@@H]2C(=O)N[C@@H](CCCCN)C(=O)N2[C@@H]1c1ccc(O)cc1,-0.273
3,CC(C)C(=C=CC[C@@H](O)c1cccc(OCCO)c1)C[C@@H](O)c1ccccn1,-0.387
4,CCOC(=O)C1=CC[C@@H](c2ccccc2)N(S(=O)(=O)c2ccc(C)cc2)[C@H]1c1cccc(OC)c1,0.505
5,CC(C)=CCCC(C)=CC(O)C1C=CC2C(=O)N(c3ccccc3)C(=O)C2N1Nc1ccccc1F (stereo unspecified),-0.271
6,C=CCC(OC(C)=O)[C@@H]1[C@@H](N(Cc2ccc(-c3cccc(C(F)(F)F)c3)o2)C(=O)Cc2ccc(OC)cc2)c2cc(OCCCO)ccc2N1C(=O)Cc1ccc2ccccc2c1 (stereo partly specified),0.114
7,NC(=O)NCC#Cc1ccc2c(c1)[C@]1(C(=O)N2)[C@H](C(=O)N2CCN(c3ncccn3)CC2)[C@H]2C(=O)O[C@H](c3ccccc3)[C@H](c3ccccc3)N2[C@@H]1c1ccc(OCCO)cc1,-0.504
8,COCCOC(=O)N1C(=O)[C@@]2(c3cc(C#CC4=CCCCC4)ccc31)[C@H](c1ccc(O)cc1)N1[C@H](c3ccccc3)[C@H](c3ccccc3)OC(=O)[C@H]1[C@@H]2C(=O)NC[C@H](O)c1ccccc1,-1.08
9,COCC(=C=CC[C@@H](O)c1cccc(OCCO)c1)CCO,1.15
10,Cc1ccc(S[C@]2(C(=O)NC(C)C)CC(=O)N(C(C)C)[C@@H]2c2ccc(CO)cc2I)cc1,-0.312
11,O=C1O[C@H](c2ccccc2)[C@H](c2ccccc2)N2[C@H]1[C@@H](C(=O)N1CCCCCCC1)[C@]1(C(=O)Nc3ccc(C#CC4(O)CCCCCC4)cc31)[C@H]2c1ccc(O)cc1,-0.613

# Source: PubChem BioAssay
